High-throughput results deposited in PubChem by National Center for Advancing Translational Sciences (NCATS).
The list is not random: actives were taken first. Their share in the collection is about 3%.
p53null 32C tox: qHTS Screen for Compounds that Selectively Target Cancer Cells with p53 Mutations: Cytotoxicity of p53 Null Cells at the Permissive Temperature; hit rate 0.62% among 55,000; Potency, µM (titrated, usually from 46.1 µM), without a hit: at the top dose activity change, negative = cytotoxicity, hits mostly cytotoxic; H1299-neo p53 null cells, ATP luminescence, 24 h, 32C; AID 903, 2007;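 further: potency means the concentration at half of the fitted maximal effect; 0% = DMSO only and -100% = full killing by 100 µM tamoxifen; nearly all actives have a fitted effect of over 55% in size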
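Cytotoxicity: H1299-neo (no p53), 32C, 24 h treatment. Concentrations up to 46 uM. Readout cellular ATP, luminescence. Normalization to DMSO basal and tamoxifen 100 uM maximal kill.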
p53null 39C tox: qHTS Screen for Compounds that Selectively Target Cancer Cells with p53 Mutations: Cytotoxicity of p53 Null Cells at the Nonpermissive Temperature; H1299 p53-null (neo) cells, 39C, ATPlite viability, 24 h; Potency, µM (doses to about 46.1 µM), inactives show at the top dose activity, negative = cell killing, actives largely listed as cytotoxic; hit rate 0.97% among 55,000; AID 904, 2007;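 further: potency means the concentration at half of the fitted maximal effect; 0% = DMSO only and -100% = full killing by 100 µM tamoxifen; nearly all actives have a fitted effect of over 50% in size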
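Concentration-response (up to 46 uM) was run for 24 h at the nonpermissive 39C on H1299-p53A138V or H1299-neo cells. ATP content was measured with ATPlite luminescence. AC50 values were Hill-modeled after normalizing between DMSO and 100 uM tamoxifen killing.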
SKOV3 invasion: Primary qHTS assay for Inhibitors of ovarian cancer metastasis using an organotypic tumor microenvironment (TME) model; SKOV3ip1-GFP adhesion/invasion on 3D omental model, fluorescence; Potency, µM (highest dose often 45.8 µM), for the others: top-dose activity change, negative = inhibition, most hits filed as inhibitors; AID 1963576, 2024; hit rate 0.1% among 46,000;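 further: potency means the concentration at half of the fitted maximal effect; plate controls were DMSO wells for no effect and tomatine positive control wells for full effect; nearly all actives have a fitted effect of over 65% in size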
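qHTS, 4-pt dose (0.36-46 umol/L); SKOV3ip1-GFP, 1,200 cells/well, no FBS; primary omental fibroblast/mesothelial co-culture 48 h pre-grown; 2 h RT + 16 h 37 C; PBS wash, 4% PFA; GFP count 488/509 nm.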
S16 viability: Cell viability qHTS assay in S16 Pmp22-F2sN cells; S16 Pmp22-F2sN Schwann cells viability, CellTiter-Glo, 24 h; Potency, µM (series often up to 57.5 µM), inactives show at the highest dose activity change, negative = cytotoxicity, actives largely listed as cytotoxic; hit rate 0.48% among 43,000; AID 1508642, 2021; further: potency means the concentration at half of the fitted maximal effect; on the % scale 0 is the no-effect control and ±100 the full control effect; nearly all actives have a fitted effect of over 65% in size
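Rat S16 Schwann reporter line, 24 h treatment with library compounds delivered at 23 nL per well. Cell viability by CellTiter-Glo luminescence.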
mTORC1 inh: Acumen qHTS Assay for Inhibitors of the mTORC1 Signaling Pathway in MEF (Tsc2-/-, p53-/-) Cells: Sytravon; hit rate 0.78% among 44,000; AID 493208, 2011; Tsc2-/- p53-/- MEF, phospho-rpS6 immunofluorescence/PI, 24 h; Potency, µM (series often up to 38.3 µM), for the others: at the top dose activity change, negative = inhibition, actives largely listed as inhibitors;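 further: potency means the concentration at half of the fitted maximal effect; plate controls were DMSO for no effect and rapamycin for full effect; nearly all actives have a fitted effect of over 50% in size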
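Read-out: phospho-S6 Alexa-488 intensity over PI intensity per well, scored as % active cells using thresholds from rapamycin (7.5 nM) and DMSO controls. Tsc2-/-, p53-/- MEFs exposed to compound for 24 h; PI cell count recorded as viability.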
PMP22 txn prim: Cell-based coincidence reporter assay to measure PMP22 gene transcription in S16 Pmp22-F2sN cells - Primary screen. S16 Pmp22-F2sN Schwann cells (luciferase reporters placed in the Pmp22 gene), FLuc/NLuc coincidence luminescence, 24 h. Potency, µM (titrated, usually from 57.5 µM), inactives show top-dose activity change, negative = inhibition, hits mostly inhibitors. hit rate 2% among 43,000. AID 1508649, 2021; active means clear falling dose curves in both reporters; inconclusive means both reporters move, but less clearly or upward; inactive means either reporter flat; the % is the NLuc reporter signal; further: potency means the concentration at half of the fitted maximal effect; on the % scale 0 is the no-effect control and ±100 the full control effect
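Transcriptional readout in edited S16(c9) cells: two luciferases reported from the Pmp22 locus, measured in turn after 24 h compound incubation.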
NLuc sat counter: Biochemical NLuc saturation counterscreen for small molecule modulators of PMP22 gene expression - Nano-Glo assay. shares compounds with PMP22 txn prim. Secreted NLuc enzyme (filtered S16 cell medium), Nano-Glo luminescence. Potency, µM (top dose mostly 57.5 µM), for the others: at the highest dose activity change, negative = inhibition, actives largely listed as inhibitors. hit rate 4% among 690. AID 1508638, 2021; further: potency means the concentration at half of the fitted maximal effect; on the % scale 0 is the no-effect control and ±100 the full control effect
NLuc Km ctr: Biochemical coelenterazine-based NLuc counterscreen for small molecule modulators of PMP22 gene expression - Km assay; shares compounds with PMP22 txn prim; secreted NLuc enzyme, coelenterazine luminescence, Km conditions; Potency, µM (top dose mostly 57.5 µM), without a hit: at the top dose activity change, negative = inhibition, hits mostly inhibitors; hit rate 5% among 690; AID 1508639, 2021; further: potency means the concentration at half of the fitted maximal effect; on the % scale 0 is the no-effect control and ±100 the full control effect
FLuc ctr PMP22: Biochemical FLuc counterscreen for small molecule modulators of PMP22 gene expression; shares compounds with PMP22 txn prim; purified P. pyralis FLuc, luminescence, 10 min; Potency, µM (titrated, usually from 57.5 µM), for the others: at the top dose activity, negative = inhibition, actives largely listed as inhibitors; 690 tested, under 10 active; AID 1508640, 2021; further: % of control where 0% means no effect
Target sequence (P08659 whole entry, looked up): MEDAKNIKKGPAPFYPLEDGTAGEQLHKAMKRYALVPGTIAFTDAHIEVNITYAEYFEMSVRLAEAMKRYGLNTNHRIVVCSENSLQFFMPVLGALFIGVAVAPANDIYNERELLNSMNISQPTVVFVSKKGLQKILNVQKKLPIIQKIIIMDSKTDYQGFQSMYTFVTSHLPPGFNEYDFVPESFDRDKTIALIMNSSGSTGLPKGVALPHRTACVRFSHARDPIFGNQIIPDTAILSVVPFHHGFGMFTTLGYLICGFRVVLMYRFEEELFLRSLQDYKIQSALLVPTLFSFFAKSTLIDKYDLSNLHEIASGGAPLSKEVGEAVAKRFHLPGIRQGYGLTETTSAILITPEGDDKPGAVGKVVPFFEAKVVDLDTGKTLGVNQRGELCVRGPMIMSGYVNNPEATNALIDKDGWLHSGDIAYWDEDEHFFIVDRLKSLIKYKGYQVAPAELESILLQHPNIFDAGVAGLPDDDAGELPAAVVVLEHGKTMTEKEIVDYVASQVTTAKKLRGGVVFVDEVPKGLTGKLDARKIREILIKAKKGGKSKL
S16 viab conf: Cell viability qHTS assay in S16 Pmp22-F2sN cells - Confirmatory screen | shares compounds with PMP22 txn prim | S16 Schwann cells viability, CellTiter-Glo ATP luminescence, 24 h | Potency, µM (series often up to 57.5 µM), without a hit: at the top dose activity change, negative = viability loss, most hits filed as cytotoxic | hit rate 7% among 690; further: potency means the concentration at half of the fitted maximal effect; on the % scale 0 is the no-effect control and ±100 the full control effect
PMP22 txn cnf: Cell-based coincidence reporter assay to measure PMP22 gene transcription in S16 Pmp22-F2sN cells - Confirmatory screen; shares compounds with PMP22 txn prim; S16 Schwann cells Pmp22-F2sN, dual luciferase, 24 h; Potency, µM (top dose mostly 57.5 µM), without a hit: at the top dose activity change, negative = inhibition, most hits filed as inhibitors; hit rate 22% among 690; AID 1508646, 2021; active means clear falling dose curves in both reporters; inconclusive means both reporters move, but less clearly or upward; inactive means either reporter flat; the % is the FLuc reporter signal; further: potency means the concentration at half of the fitted maximal effect
An asterisk follows results filed as active; i = inactive; ? = inconclusive; · = not tested or not shown; [ ] = remark or other dose. Unless noted, the call rests on the fitted dose curve; in most records, active means well fitted curve in the direction sought with a large enough effect; inconclusive means small, poorly fitted or top-dose-only effect, or another doubt; inactive means no such curve, though single readings can be large; an effect the other way counts as inactive or inconclusive.

SMILES	p53null 32C tox	p53null 39C tox	SKOV3 invasion	S16 viability	mTORC1 inh	PMP22 txn prim	NLuc sat counter	NLuc Km ctr	FLuc ctr PMP22	S16 viab conf	PMP22 txn cnf
CC(=O)N1CCN(c2ccc(OCc3nn(C)c(C)c3-c3cccc4c(CCCOc5cccc6ccccc56)c(C(=O)O)n(Cc5cccnc5)c34)cc2)CC1	·	·	-19%	·	·	·	·	·	·	·	·
COCCCNC(=O)c1ccc(Cn2c(=O)c3ccccc3n(Cc3ccc(Cl)cc3)c2=O)cc1	19%	-9%	i	?	6%	11µM*	?	?	1%	-24%	-41%
Cc1ccc(NC(=O)N(Cc2cn(C)c3ccccc23)C2CCCCC2)cc1C	7%	?	i	?	-1%	11µM*	14µM*	?	?	2%	?
CCc1ccccc1Nc1cc(C(=O)NCCCN(C)C2CCCCC2)c2ccccc2n1	11%	-26%	-13%	?	?	20µM*	-1%	2%	-4%	?	?
Cc1c(C(=O)OC2CCCCC2)[nH]c2c1C(=O)CC(c1ccc(F)cc1)C2 (centres undefined)	-4%[9.22 µM]	4%	11%	3%	-3%	?	·	·	·	·	·
CCOc1ccccc1CNC(=O)c1oc2ccc3c(c2c1C)C(=O)CC(C)(C)O3	?	6%	-3%	?	1%	?	·	·	·	·	·
O=C(O)CCCCC(CCSCc1ccccc1)SCc1ccccc1 (centres undefined)	·	·	10%	·	·	·	·	·	·	·	·
COc1ccc(/C=C\c2onc(C)c2S(=O)(=O)N2CCC(C(=O)Nc3ccc(C)c(F)c3)CC2)cc1	6%	10%	5%	-2%	1%	?	·	·	·	·	·
CCCCN(CCCNC(=O)c1cc(Nc2ccc(OC)cc2OC)nc2ccccc12)Cc1ccccc1	16%	?	i	-22%	-21%	?	·	·	·	·	·
CCN(CC)CCCNC(=O)c1ccc2c(c1)sc1nc(-c3ccc(C)cc3)cn12	4%	1%	?	?	6%	10µM*	?	?	15µM*	15µM*	15µM*
Cc1ccc(-n2c(=O)c3ccc(C(=O)NCc4ccccc4Cl)cc3n(CC(=O)Nc3ccc(C)cc3C)c2=O)cc1	1%	-5%	i	11%	-8%	15µM*	-6%	4%	6%	?	8.5µM*
COc1cccc(N2CCN(C(=O)c3ccc(CS(=O)c4cccc(Cl)c4)o3)CC2)c1 (centres undefined)	-3%	-20%	i	-14%	?	5µM*	?	?	1%	-8%	?
COc1ccc(CCNc2nc3c(c(=O)n(C)c(=O)n3C)n2Cc2ccc(F)cc2)cc1OC	5%	-7%	?	?	-18%	10µM*	?	?	10%	-23%	-26%
O=C(NC1CCN(Cc2ccccc2)CC1)c1ccc(Cn2c(=O)c3ccccc3n(Cc3ccc(Cl)cc3)c2=O)cc1	9%	-10%	-9%	5%	-3%	12µM*	-7%	0%	8%	12µM*	11µM*
CCN(CC)C(=O)c1ccc(S(=O)(=O)N2CCC(c3nc4ccccc4s3)CC2)cc1	-3%	-1%	·	·	·	·	·	·	·	·	·
COc1cc(N2CCC(N3CCN(C)CC3)CC2)ccc1Nc1ncc(Cl)c(Nc2ccccc2S(=O)(=O)C(C)C)n1	·	·	-7%	·	·	·	·	·	·	·	·
CCC1=Nc2cc(C(=O)NCCN(CC)CC)ccc2Sc2ccccc21	21%	4%	2%	-12%	?	17µM*	-19%	0%	-6%	-28%	?
COCC(=O)NCC=Cc1ccc2ncnc(Nc3ccc(Oc4ccc(C)nc4)c(C)c3)c2c1	·	·	-2%	·	·	·	·	·	·	·	·
Cc1cccc(N=C/C(C(=O)C(F)(F)F)=C(\O)c2ccco2)c1	6%	·	·	·	·	·	·	·	·	·	·
CN(CC=CC#CC(C)(C)C)Cc1cccc2ccccc12	·	·	-5%	·	·	·	·	·	·	·	·
CCN(CCCNC(=O)c1cc(Nc2ccc(OC)cc2OC)nc2ccccc12)c1cccc(C)c1	11%	8%	-5%	-7%	2%	15µM*	-13%	-1%	-21%	-4%	-18%
CCN(CCO)CCCOc1ccc2c(Nc3cc(CC(=O)Nc4cccc(F)c4)[nH]n3)ncnc2c1	·	·	7%	·	·	·	·	·	·	·	·
COc1cc(NC(=O)c2cc3ccccn3n2)cc(OC)c1OC	-16%	-4%	1%	·	-3%	·	·	·	·	·	·
CCOC(=O)N1CCN(Cc2nc3cc(NC(=O)CC)ccc3n2C(C)C)CC1	6%	-11%	0%	-17%	?	5.3µM*	-5%	-3%	1%	7%	?
Cc1cccc(C2C=C(c3ccc(F)cc3)Nc3nc4ccccc4n32)c1 (centres undefined)	?	?	4%	-27%	-1%	?	·	·	·	·	·
